KCNQ2 enhance = potentiators of rat KCNQ2 potassium channel; Potassium voltage-gated channel subfamily KQT member 2 (Rattus norvegicus), O88943; actives 0.54% (n = 310,000); B-score at 10 µM; CHO-K1 KCNQ2, FluxOR thallium flux fluorescence; active compounds read high;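 active means fluorescence ratio B-score at least 3 SD of library B-scores, with initial fluorescence B-score within 3 of them, cut at about 5.3 in these data; same plate scores as AID 2156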;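 further: B-score of peak minus minimum over baseline fluorescence ratio after K+ and Tl+ stimulus; positive B-score means potentiation of KCNQ2 with more thallium influx and brighter signal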
KCNQ2 inh = rat KCNQ2 potassium channel inhibitors, primary screen, cell-based, CHO-K1, FluxOR thallium flux, B-score. actives 1.1% (n = 310,000). AID 2156, 2009. Potassium voltage-gated channel subfamily KQT member 2 (Rattus norvegicus), O88943. B-score at 10 µM. 20 min; active compounds read low;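 active means fluorescence ratio B-score at most minus 3 library SDs, with starting brightness B-score within 2 library SDs, cut at about -5.5 in these data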
Kir21 confirm = mouse Kir2.1 channel blockers, retest, confirmation, cell-based, FluxOR thallium flux, duplicate; shares compounds with KCNQ2 enhance; actives 41% (n = 2,300); Tl flux remaining, % of negative control (active compounds read low), % at 10 µM; Kir2.1-expressing cells, FluxOR thallium flux fluorescence; active compounds read low;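 active means Primary-screen hit whose thallium flux fell at least 3 control SD below untreated wells in both duplicates, with normal baseline fluorescence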;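 further: 0% = blank wells without stimulus and 100% = stimulated no-compound controls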
HEK293 Tl flux = counter-screen for Kir2.1 inhibitors: effect in parental HEK293 cells; shares compounds with KCNQ2 enhance; FluxOR thallium flux fluorescence; 0% = unstimulated blank wells; FluxOR signal as % of negative control (100 = no effect), % at 10 µM; actives 19% (n = 2,300); AID 2105;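 active means dye signal at least 3 control SD above or below untreated wells in both duplicates, raw fluorescence within 3, either direction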;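 further: percent is based on the flux ratio of peak minus minimum fluorescence over baseline F0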
CHO-K1 Tl ctr = nonspecific thallium flux increase in parental CHO-K1, confirmation, counter-screen for KCNQ2 potentiator project, cell-based, FluxOR thallium flux, duplicate | parental CHO-K1 cells, FluxOR thallium flux fluorescence; zero = vehicle mean+3SD, 100% = vehicle-minus-blank window | activity increase over 3SD of controls, % at 10 µM | shares compounds with KCNQ2 enhance | actives 43% (n = 1,200);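 active means signal rise of at least 3 SD above the untreated control mean, in both duplicate wells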;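 further: counter screen of KCNQ2 potentiator hits so any rise reflects channel-independent effects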
KCNQ1 pot spec = human KCNQ1 channel potentiation off-target, confirmation, selectivity assay for KCNQ2 potentiator project, cell-based, CHO, FluxOR thallium flux; AID 2283, 2010; shares compounds with KCNQ2 enhance; CHO KCNQ1 stable, FluxOR thallium flux fluorescence; beyond 3SD, as % of vehicle-control signal; actives 28% (n = 1,200); activation over 3SD threshold, % at 10 µM;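 active means fluorescence ratio rise of at least 3 SD of vehicle wells above their mean, in both replicate wells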;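 further: 0% = vehicle mean plus 3 SD and 100% = vehicle minus unstimulated blank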
KCNQ2 pot confirm = rat KCNQ2 channel potentiators, confirmation, cell-based, CHO, FluxOR thallium flux, duplicate | shares compounds with KCNQ2 enhance | CHO-KCNQ2 cells, FluxOR thallium flux fluorescence | potentiation, less the hit threshold, % at 10 µM | actives 68% (n = 1,200) | AID 2287, 2010;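 active means fluorescence ratio rising 3 SD or more over the vehicle control mean in both replicates, plus primary screen hit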;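 further: peak minus minimum thallium fluorescence divided by baseline after K/Tl stimulus; 0% = vehicle mean plus 3 SD and 100% = vehicle minus unstimulated blank difference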
Kir21 spec = mouse Kir2.1 channel activation off-target, confirmation, selectivity assay for KCNQ2 potentiator project, cell-based, HEK293, FluxOR thallium flux | shares compounds with KCNQ2 enhance | HEK293 Kir2.1, FluxOR thallium flux fluorescence | activity over 3SD threshold, % at 10 µM | actives 2% (n = 1,200);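 active means fluorescence ratio rise of at least 3 SD above the vehicle-control mean, seen in both replicates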;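 further: 0% = vehicle mean plus 3 SD and 100% = vehicle minus no-stimulus blank window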
KCNQ2 W236L pot = potentiators of retigabine-insensitive KCNQ2 W236L, mechanism study for KCNQ2 potentiator project, cell-based, rat KCNQ2 W236L, CHO, automated patch clamp; current increase over 3SD of negative controls (%), active compounds read high, % at 25 µM; actives 10% (n = 940); shares compounds with KCNQ2 enhance; automated patch clamp current;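 active means current increase at least 3 SD of the untreated controls above them in both duplicate recordings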
Target sequence (O88943 whole entry W236L, looked up): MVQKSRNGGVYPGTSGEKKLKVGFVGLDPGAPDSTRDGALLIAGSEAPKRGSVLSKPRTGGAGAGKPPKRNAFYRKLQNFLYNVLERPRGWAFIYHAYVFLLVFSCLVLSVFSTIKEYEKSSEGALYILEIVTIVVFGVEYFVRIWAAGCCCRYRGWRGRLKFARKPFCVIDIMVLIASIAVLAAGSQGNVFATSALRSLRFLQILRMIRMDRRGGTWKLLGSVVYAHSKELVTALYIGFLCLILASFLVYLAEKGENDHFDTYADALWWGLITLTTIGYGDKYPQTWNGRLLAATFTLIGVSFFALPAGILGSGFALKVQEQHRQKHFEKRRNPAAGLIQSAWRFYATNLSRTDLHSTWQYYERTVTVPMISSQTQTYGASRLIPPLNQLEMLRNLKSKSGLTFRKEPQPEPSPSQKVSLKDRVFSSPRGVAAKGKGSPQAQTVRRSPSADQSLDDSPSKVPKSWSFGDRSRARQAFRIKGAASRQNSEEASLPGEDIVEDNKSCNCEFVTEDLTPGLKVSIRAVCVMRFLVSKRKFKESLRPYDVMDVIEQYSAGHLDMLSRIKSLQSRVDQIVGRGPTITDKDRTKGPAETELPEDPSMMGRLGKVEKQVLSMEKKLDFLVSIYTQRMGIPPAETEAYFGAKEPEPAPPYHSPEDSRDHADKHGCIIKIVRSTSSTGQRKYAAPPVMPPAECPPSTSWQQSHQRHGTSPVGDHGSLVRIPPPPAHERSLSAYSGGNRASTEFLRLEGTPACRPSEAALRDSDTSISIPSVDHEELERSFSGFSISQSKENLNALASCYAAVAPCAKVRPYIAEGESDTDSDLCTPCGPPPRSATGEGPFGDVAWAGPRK
* hit, by the source's call; i = inactive; · = not tested or not shown. This is a sample that favours compounds with a hit; in the whole collection about 1.6% have one here.

SMILES	KCNQ2 enhance	KCNQ2 inh	Kir21 confirm	HEK293 Tl flux	CHO-K1 Tl ctr	KCNQ1 pot spec	KCNQ2 pot confirm	Kir21 spec	others
CC1(C)C2CC=C(/C=N/NC(=S)NCCc3ccccc3)C1C2 (configuration not stated)	5.5*	i	i	i	-15	-16	-18	-26
CC1CCCC(C)N1c1nnc(NC(=O)c2cc(-c3ccc(Br)cc3)on2)s1 (configuration not stated)	0.86	i	·	·	·	·	·	·
C=CCNC(=S)Nc1nc2c(cc1C(=O)OCC)CCCC2	4.3	i	·	·	·	·	·	·
CC(/C=C1\SC(=S)N(NC(=O)c2ccc(C)cc2)C1=O)=C\c1ccccc1	9.2*	i	i	i	-4	-10	-20	-21
COc1ccccc1NC(=O)Nc1cc(C(C)C)ccc1C	1.2	i	·	·	·	·	·	·
COc1ccccc1C(=O)NCCC(=O)N1CC=C(c2ccccc2)CC1	·	i	·	·	·	·	·	·
COc1cccc(-c2cc(C(=O)Nc3cccnc3)c3ccccc3n2)c1	·	i	·	·	·	·	·	·
CC1(c2nnc(-c3cccc(Cl)c3)o2)CC(c2ccc(F)cc2)=NO1 (configuration not stated)	·	i	·	·	·	·	·	·
CO/N=C(/CS(=O)c1ccc(Br)cc1)c1ccc(OC)cc1 (configuration not stated)	·	i	50%*	i	·	·	·	·
C1CCC(C(CC2CCCCN2)C2CCCCC2)CC1 (configuration not stated)	·	i	28%*	72%*	·	·	·	·
Cc1ccc(NCc2ccccc2OCc2ccccc2F)cc1	·	i	·	·	·	·	·	·
O=c1c2ccccc2[nH]c(=S)n1C1CCCCC1	·	i	·	·	·	·	·	·
COc1ccc(CNC(=O)c2nnn(-c3cccc(C(F)(F)F)c3)c2N)cc1	0.62	i	·	·	·	·	·	·
S=C1N(c2ccccc2)C(c2ccc(Cl)cc2)N2CCCN12 (configuration not stated)	·	i	·	·	·	·	·	·
CC(C)C(OC(=O)c1nsc(Cl)c1Cl)C(=O)NCC1CCCO1 (configuration not stated)	·	i	·	·	·	·	·	·
COc1ccccc1CCC(=O)OCC(=O)Nc1ccc2[nH]c(=O)[nH]c2c1	2.3	i	·	·	·	·	·	·
COc1ccccc1NC(=O)COC(=O)/C=C/c1ccccc1[N+](=O)[O-]	2.3	i	·	·	·	·	·	·
CC(CCc1ccccc1)NC(=S)NC1CCCCC1 (configuration not stated)	·	i	·	·	·	·	·	·
O=C(Nc1cccc(N2C(=O)C=CC2=O)c1)c1cccs1	·	i	72%*	i	·	·	·	·
COc1ccc2[nH]cc(S(=O)(=O)c3ccc(C)cc3)c2c1	·	i	·	·	·	·	·	·
COc1ccc(S(=O)(=O)N2CCc3ccccc32)cc1OC	0.13	i	52%*	i	·	·	·	·
COc1cccc(CNS(=O)(=O)c2ccc3c(c2)C(C)(C)C(=O)N3C)c1	1.4	i	·	·	·	·	·	·
S=C(NCc1ccc2c(c1)OCO2)NC1CCN(Cc2ccccc2)CC1	1	i	40%*	126%*	·	·	·	·
COC(=O)c1c2c(nc3ccccc13)CCC2	0.42	i	·	·	·	·	·	·
Cc1ccccc1OCC(=O)Nc1cccc(Cl)c1C	0.3	i	·	·	·	·	·	·
SMILES	KCNQ2 enhance	KCNQ2 inh	Kir21 confirm	HEK293 Tl flux	CHO-K1 Tl ctr	KCNQ1 pot spec	KCNQ2 pot confirm	Kir21 spec	others
Cc1ccc(S[C@@H](CCN2CC[C@H](C)CCC2=O)c2ccccc2)cc1	·	i	·	·	·	·	·	·
CCOc1ccc(C(C)NC(=O)c2cccs2)cc1OCC (configuration not stated)	0.05	i	·	·	·	·	·	·
O=[N+]([O-])c1ccc(-c2nnc(-c3ccccc3)c(N3CCOCC3)n2)cc1	·	i	·	·	·	·	·	·
NC(N)=N/N=C/c1ccc(OCc2ccccc2)cc1	-6.8	-6.8*	16%*	i	·	·	·	·
CN(C)C(CNC(=O)c1cccc(C(F)(F)F)c1)c1ccco1 (configuration not stated)	0.45	i	·	·	·	·	·	·
CC1CCN(CC(=O)Nc2ccc(N3CCCCCC3)cc2)CC1	5.9*	i	·	·	7.2*	-15	-11	-62
Cc1cc(C(=O)OCC(=O)Nc2ccc(F)cc2)c(C)o1	5.7*	i	i	i	74*	-10	-3	-34	KCNQ2 W236L pot=i
Cc1nc2sc3c(c2c(=O)n1NC(=O)CCBr)CCCC3	6.6*	i	i	i	-7	-4	11*	-36	KCNQ2 W236L pot=i
O=c1c2ccc(Cl)cc2nc(-c2cccc(C(F)(F)F)c2)n1O	18*	i	i	498%*	-12	-13	66*	4.2*	KCNQ2 W236L pot=i
Cc1cc(C)c(NC(=O)c2ccoc2C)c(C)c1	6.1*	i	i	i	-3	-3	9.5*	-16	KCNQ2 W236L pot=i
Cc1ccc(NC(=O)COC(=O)C2CC2C)c(S(=O)(=O)N2CCCCC2)c1 (configuration not stated)	5.3*	i	i	i	-14	-17	-23	-50
Cc1ccc(S(=O)(=O)N(C)C)cc1NC(=O)C(C)N(C)CCOc1ccc(Cl)cc1 (configuration not stated)	·	i	·	·	·	·	·	·
O=C(N/N=C/c1cccc(Oc2ccccc2)c1)c1cc[n+]([O-])cc1	·	i	·	·	·	·	·	·
O=C(CCl)NC1(C(F)(F)F)C(=O)Nc2c1c(=O)[nH]c(=O)n2-c1ccccc1 (configuration not stated)	·	i	·	·	·	·	·	·
Cc1ccc(-c2csc(N=C(N)N)n2)c(C)c1	·	i	40%*	i	·	·	·	·
COc1ccc(S(=O)(=O)N2CCc3ccccc32)cc1C(=O)O	·	i	·	·	·	·	·	·
COc1ccccc1N=Cc1c(C)[nH]n(-c2ccc(C)cc2C)c1=O	·	i	·	·	·	·	·	·
Cc1cccn2c(/C=N/OCc3cccc(F)c3)c(-c3ccc(Cl)cc3)nc12	·	i	·	·	·	·	·	·
CC(C)Oc1ccc(/C(O)=C2/C(=O)C(=O)N(CCN3CCNCC3)C2c2cccc([N+](=O)[O-])c2)cc1 (configuration not stated)	0.62	i	·	·	·	·	·	·
Cc1cc(C)c(NC(=O)CSc2nnnn2-c2cccnc2)c(C)c1	1.7	i	·	·	·	·	·	·
CC(=O)NC(C)(CC(=O)c1ccccc1)c1ccccc1 (configuration not stated)	0.97	i	·	·	·	·	·	·
Cc1c(C)n(C(=O)CN2CCC(C(N)=O)CC2)c2ccccc12	·	i	·	·	·	·	·	·
CCOP(=O)(OCC)c1nc(-c2cccc([N+](=O)[O-])c2)oc1N1CCCCC1	·	i	·	·	·	·	·	·
